# Laboratory results taken from PubChem BioAssay (NCI).
# Compounds without any hit were thinned out: in the full panel of roughly 79,000, 15% have a hit. Values without a mark were called inactive. Active and inactive are the calls of the source. Cut-off read from the data, not from the text of the source: active = growth inhibition above about 70%; inactive = the rest.
# What was measured:
# [1] = NCI Yeast Anticancer Drug Screen. Data for the rad52 strain (AID 147);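 note: 0% = growth of vehicle-treated control cultures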; details: S. cerevisiae rad52 mutant growth inhibition, hits give high values
# Method in brief: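 Yeast strain carrying a DNA damage repair alteration was exposed to test compounds. Growth inhibition was measured relative to vehicle-treated controls.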
# [2] = NCI Yeast Anticancer Drug Screen. Data for the wt1 strain (AID 149);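 note: 0% = growth of vehicle-treated wt1 cultures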; details: S. cerevisiae wt1 strain (SPY 50644) growth inhibition, hits give high values
# Method in brief: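 Measured: growth of wt1 yeast under compound versus vehicle treatment, reported as inhibition.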
# [3] = NCI Yeast Anticancer Drug Screen. Data for the rad50EPP+ strain (AID 151);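 note: 0% = growth of vehicle-treated control cultures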; details: S. cerevisiae rad50 mutant strain, hits give high values
# Method in brief: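 Yeast strain carrying rad50 alteration (rad50EPP+) exposed to compounds; growth inhibition measured relative to vehicle-treated controls.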
# [4] = NCI Yeast Anticancer Drug Screen. Data for the mgt1 strain (AID 153); details: S. cerevisiae mgt1 mutant growth inhibition, hits give high values
# Method in brief: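 Yeast mgt1 strain (DNA repair/cell-cycle alteration panel) exposed to compounds; growth inhibition measured relative to vehicle-treated controls.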
# [5] = NCI Yeast Anticancer Drug Screen. Data for the rad50 strain (AID 155);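 note: 0% = growth of vehicle-only cultures of the same strain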; details: S. cerevisiae rad50 strain growth inhibition, hits give high values
# Method in brief: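 Growth of the mutant yeast was measured after compound exposure and referenced to vehicle-treated cultures.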
# [6] = NCI Yeast Anticancer Drug Screen. Data for the mec2-1 strain (AID 157); details: S. cerevisiae mec2-1 strain, hits give high values
# Method in brief: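 mec2-1 yeast strain, carrying an alteration in DNA damage repair or cell cycle control, was exposed to compounds; growth inhibition was measured relative to vehicle-treated controls.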
# [7] = NCI Yeast Anticancer Drug Screen. Data for the rad14 strain (AID 159);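 note: 0% = growth of vehicle-treated control cultures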; details: S. cerevisiae rad14 strain growth inhibition, hits give high values
# Method in brief: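 Here, inhibition of yeast growth was measured after compound exposure, using a strain with a genetic defect in DNA damage repair and vehicle-treated cultures as the reference.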
# [8] = NCI Yeast Anticancer Drug Screen. Data for the sgs1 mgt1 strain (AID 161);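 note: 0% = growth of cultures given vehicle only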; details: S. cerevisiae sgs1 mgt1 strain, hits give high values
# Method in brief: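 This yeast growth screen uses a strain with defined DNA-repair lesions; compound-treated growth is compared with vehicle-treated growth.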
# [9] = NCI Yeast Anticancer Drug Screen. Data for the CLN2oe strain (AID 163);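 note: 0% = growth of vehicle-only control cultures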; details: S. cerevisiae CLN2oe strain, hits give high values
# Method in brief: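 Yeast cells carrying a defined cell-cycle control alteration were exposed to test compounds. Growth inhibition was scored against vehicle-treated control cultures.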
# [10] = NCI Yeast Anticancer Drug Screen. Data for the cln2 rad14 strain (AID 165);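 note: 0% = growth equal to vehicle treated cultures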; details: S. cerevisiae cln2 rad14 strain, hits give high values
# Method in brief: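 Yeast carrying cln2 and rad14 alterations (cell cycle control and DNA damage repair) were exposed to compounds. Growth inhibition was measured against vehicle-treated controls.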
# [11] = NCI Yeast Anticancer Drug Screen. Data for the bub3 strain (AID 167); details: S. cerevisiae bub3 mutant strain, hits give high values
# Method in brief: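 Whole-cell yeast assay. The mutant strain was incubated with compounds, and growth inhibition was determined by comparison with vehicle-treated cells.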
# [12] = NCI Yeast Anticancer Drug Screen. Data for the wt2 strain (AID 169);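 note: 0% = growth of vehicle-treated yeast cultures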; details: S. cerevisiae wt2 strain growth inhibition, hits give high values
# Method in brief: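 Yeast cells were exposed to test compounds, and growth inhibition was measured relative to vehicle-treated controls.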
# [13] = NCI Yeast Anticancer Drug Screen. Data for the mlh1 strain (AID 171);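 note: 0% = growth of vehicle-treated control cultures of the same strain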; details: S. cerevisiae mlh1 strain growth inhibition, hits give high values
# Method in brief: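 Yeast carrying a defined genetic alteration in DNA damage repair or cell cycle control were exposed to test compounds. Growth inhibition was measured relative to vehicle-treated controls.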
# [14] = NCI Yeast Anticancer Drug Screen. Data for the sgs1 strain (AID 173);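 note: 0% = growth of vehicle-only control cultures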; details: S. cerevisiae sgs1 mutant, hits give high values
# Method in brief: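 Yeast mutant strains carrying defined defects in DNA damage repair or cell cycle control were exposed to test compounds. Growth inhibition was scored against vehicle-treated controls.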
# [15] = NCI Yeast Anticancer Drug Screen. Data for the mlh1 rad18 strain (AID 175); details: S. cerevisiae mlh1 rad18 strain growth inhibition, hits give high values
# Method in brief: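 Growth inhibition of the yeast strain was measured after compound exposure and expressed relative to vehicle-treated controls. The strain carries defined defects in DNA damage repair.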
# [16] = NCI Yeast Anticancer Drug Screen. Data for the rad18 strain (AID 177); details: S. cerevisiae rad18 mutant growth inhibition, hits give high values
# Method in brief: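 Yeast carrying a defined DNA damage repair alteration were exposed to compounds. Growth inhibition was expressed relative to vehicle-treated controls.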
# [17] = at 5.0 µM (retest, dose inferred, filed as 0.5)
# [18] = at 50.0 µM (retest, dose inferred, filed as 5.0)
compound,measurement,setting,value
CSC(=S)Nc1cccc(C)n1,growth inhibition,[1]; at 1.2 µM,-6%
same,growth inhibition,[1]; at 3.7 µM,-5%
same,growth inhibition,[1]; at 11.0 µM,-3%
same,growth inhibition,[1]; at 33.0 µM,23%
same,growth inhibition,[1]; at 100.0 µM,63%
same,growth inhibition,[2]; at 1.2 µM,-35%
same,growth inhibition,[2]; at 3.7 µM,-24%
same,growth inhibition,[2]; at 11.0 µM,-25%
same,growth inhibition,[2]; at 33.0 µM,-15%
same,growth inhibition,[2]; at 100.0 µM,3%
same,growth inhibition,[3]; at 1.2 µM,-15%
same,growth inhibition,[3]; at 3.7 µM,-19%
same,growth inhibition,[3]; at 11.0 µM,-27%
same,growth inhibition,[3]; at 33.0 µM,-24%
same,growth inhibition,[3]; at 100.0 µM,68%
same,growth inhibition,[4]; at 1.2 µM,-52%
same,growth inhibition,[4]; at 3.7 µM,-29%
same,growth inhibition,[4]; at 11.0 µM,-11%
same,growth inhibition,[4]; at 33.0 µM,16%
same,growth inhibition,[4]; at 100.0 µM,59%
same,growth inhibition,[5]; at 1.2 µM,-25%
same,growth inhibition,[5]; at 3.7 µM,-4%
same,growth inhibition,[5]; [17],88% (active)
same,growth inhibition,[5]; at 11.0 µM,-11%
same,growth inhibition,[5]; at 33.0 µM,28%
same,growth inhibition,[5]; [18],99% (active)
same,growth inhibition,[5]; at 50.0 µM,41.8%
same,growth inhibition,[5]; at 100.0 µM,79% (active)
same,growth inhibition,[6]; at 1.2 µM,-61%
same,growth inhibition,[6]; at 3.7 µM,-61%
same,growth inhibition,[6]; [17],70% (active)
same,growth inhibition,[6]; at 11.0 µM,-58%
same,growth inhibition,[6]; at 33.0 µM,-36%
same,growth inhibition,[6]; [18],99% (active)
same,growth inhibition,[6]; at 50.0 µM,31.6%
same,growth inhibition,[6]; at 100.0 µM,34%
same,growth inhibition,[7]; at 1.2 µM,-19%
same,growth inhibition,[7]; at 3.7 µM,-15%
same,growth inhibition,[7]; at 11.0 µM,9%
same,growth inhibition,[7]; at 33.0 µM,2%
same,growth inhibition,[7]; at 100.0 µM,50%
same,growth inhibition,[8]; [17],-18%
same,growth inhibition,[8]; [18],29%
same,growth inhibition,[8]; at 50.0 µM,45%
same,growth inhibition,[9]; at 1.2 µM,-24%
same,growth inhibition,[9]; at 3.7 µM,-8%
same,growth inhibition,[9]; at 11.0 µM,-13%
same,growth inhibition,[9]; at 33.0 µM,12%
same,growth inhibition,[9]; at 100.0 µM,24%
same,growth inhibition,[10]; [17],9%
same,growth inhibition,[10]; [18],65%
same,growth inhibition,[10]; at 50.0 µM,38.2%
same,growth inhibition,[11]; at 1.2 µM,-9%
same,growth inhibition,[11]; at 3.7 µM,-16%
same,growth inhibition,[11]; [17],39%
same,growth inhibition,[11]; at 11.0 µM,-3%
same,growth inhibition,[11]; at 33.0 µM,15%
same,growth inhibition,[11]; [18],63%
same,growth inhibition,[11]; at 50.0 µM,54%
same,growth inhibition,[11]; at 100.0 µM,74% (active)
same,growth inhibition,[12]; at 1.2 µM,-29%
same,growth inhibition,[12]; at 3.7 µM,-30%
same,growth inhibition,[12]; at 11.0 µM,-31%
same,growth inhibition,[12]; at 33.0 µM,-10%
same,growth inhibition,[12]; at 100.0 µM,31%
same,growth inhibition,[13]; at 1.2 µM,-42%
same,growth inhibition,[13]; at 3.7 µM,-40%
same,growth inhibition,[13]; at 11.0 µM,-35%
same,growth inhibition,[13]; at 33.0 µM,-12%
same,growth inhibition,[13]; at 100.0 µM,66%
same,growth inhibition,[14]; at 1.2 µM,-47%
same,growth inhibition,[14]; at 3.7 µM,-49%
same,growth inhibition,[14]; at 11.0 µM,-32%
same,growth inhibition,[14]; at 33.0 µM,-6%
same,growth inhibition,[14]; at 100.0 µM,62%
same,growth inhibition,[15]; [17],55%
same,growth inhibition,[15]; [18],99% (active)
same,growth inhibition,[15]; at 50.0 µM,70.1% (active)
same,growth inhibition,[16]; at 1.2 µM,-20%
same,growth inhibition,[16]; at 3.7 µM,-15%
same,growth inhibition,[16]; at 11.0 µM,-22%
same,growth inhibition,[16]; at 33.0 µM,9%
same,growth inhibition,[16]; at 100.0 µM,69%
